Source: PubChem
Cycloheximide cs = affects cycloheximide protein synthesis inhibition readout, counter-screen. cell reporter, cycloheximide protein synthesis inhibition counterscreen. max response, %. 300,000 tested, 12% active; in the data active = max response mostly above about 13%, no sharp cut-off; inactive = mostly below about 14%; also: read at 38.3 µM for the half of the compounds with a filed dose
FMDV antiviral = foot and mouth disease virus antiviral activity; FMDV antiviral cell-based qHTS; Potency, µM (series often up to 57.9 µM), actives largely listed as inhibitors; 410,000 tested, 1.2% active; calls by dose curve; tested in HEK293T cells; also: read-out not given here; nearly all actives have a fitted effect of over 45% in size
Sm TGR block = inhibitors of Schistosoma mansoni thioredoxin glutathione reductase | Potency, µM (titrated, usually from 114 µM), actives largely listed as inhibitors | Q962Y6 | 360,000 tested, 3% active | AID 485364 | purified TGR, DTNB reduction, TNB absorbance 405 nm; active = well fitted inhibition curve with a large enough effect; inconclusive = small, poorly fitted or top-dose-only effect; inactive = no such curve, though single readings can be large or run the other way; also: nearly all actives have a fitted effect of over 60% in size
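TGR 20 nM + NADPH 100 uM (dispensed conc.), cpd preinc 15 min RT; start with NADPH (500 uM addition) then DTNB (15 mM addition). Kinetic TNB absorbance, 405 nm filter. Four-parameter Hill fit across titration.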
Shiga toxin inh = Shiga toxin inhibition; 290,000 tested, 9.2% active; inhibition, % at 38.7 µM; Vero cells, Shiga toxin protein synthesis inhibition reporter; in the data active = inhibition mostly above about 28%, no sharp cut-off; inactive = mostly below about 43%
Of the large screens only hits and unclear results are named; the others gave an inactive call; ! = a repeat was not active. An excerpt weighted towards active compounds, which were near 12% of everything screened.

Cn1cc(-c2nc3cnc(Oc4ccccc4)nc3n(C3CC3)c2=O)c2ccccc21	none (no result: Cycloheximide cs, Sm TGR block, Shiga toxin inh)
C=CCNC(=S)N1CCN(c2cccc(C(F)(F)F)c2)CC1	Cycloheximide cs 46
COc1cc(/C=N/NC(=O)c2cccnc2)ccc1OS(=O)(=O)c1cc(C)ccc1C	Cycloheximide cs 17.0, FMDV antiviral inconclusive
CC(=O)c1c(C)oc2c(Cl)cc(NS(=O)(=O)c3cc(C)c(C)cc3C)cc12	none (no result: Cycloheximide cs, Shiga toxin inh)
Nc1ccc2nc(CCc3ccccc3)[nH]c2c1	Cycloheximide cs 71, Shiga toxin inh 22
Cc1cc(C(=O)NCc2nnc3n2CCN(Cc2ccc(F)cc2F)CC3)c(C)o1	none (no result: Cycloheximide cs, Sm TGR block, Shiga toxin inh)
Cc1[nH]c(=O)[nH]c(=O)c1/C=N/NC(=O)[C@H](CC(C)C)NC(=O)OC(C)(C)C	none
O=C(N/N=C/c1ccc(Cl)c([N+](=O)[O-])c1)c1cnccn1	none
O=C(N/N=C/c1cc([N+](=O)[O-])ccc1O)c1cccc2cc[nH]c12	Cycloheximide cs 33.1, Shiga toxin inh 31.0
Cc1ccccc1-c1nnc(-c2ccc(Cl)cc2)o1	Cycloheximide cs 58, Shiga toxin inh 104
O=C(CCS(=O)(=O)c1nc(-c2ccc3c(c2)OCO3)cc(C(F)(F)F)n1)Nc1ccccc1C(F)(F)F	none (no result: Cycloheximide cs, Shiga toxin inh)
O=C(O)c1cc(-c2ccc(-c3ccc(F)cc3)o2)nc2ccccc12	Sm TGR block 12.6µM, Shiga toxin inh 30.5
CCN(Cc1cn2cccnc2n1)C1CCCCC1	none
Cc1ccc(NC(=O)C(=O)NCC(c2cccnc2)N2CCN(c3ccccc3F)CC2)cc1Cl (stereo not given)	FMDV antiviral inconclusive (no result: Cycloheximide cs, Shiga toxin inh)
Cc1ccc(-c2ccc(CCC(=O)O)n2NC(=O)c2cccs2)cc1	Cycloheximide cs 33.9
O=C(CNS(=O)(=O)c1ccc2ccccc2c1)OCc1nnc(-c2ccccc2)o1	Cycloheximide cs 32
Cc1ccc(S(=O)(=O)N(CC(=O)NCc2ccco2)C2CCCCC2)cc1	Sm TGR block 45µM (no result: FMDV antiviral)
COc1cccc(C(=O)Nc2ccc(-n3nncc3-c3ccccc3)cc2)c1	none (no result: Cycloheximide cs, Shiga toxin inh)
CN(C)C(=O)c1nnsc1Sc1ccc(Cl)cc1	Cycloheximide cs 26, Shiga toxin inh 51
CCOc1cc(C(=O)NCC(c2ccc(N(C)C)cc2)N2CCOCC2)cc(OCC)c1OCC (stereo not given)	none (no result: Cycloheximide cs, Shiga toxin inh)
CCCc1nn(C)c(C(=O)Nc2ccc(C(C)(C)C)cc2)c1Cl	none
CCCCN(CCCC)CCNC(=O)Cn1nc(C)n2c(cc3sccc32)c1=O	none (no result: Cycloheximide cs, Shiga toxin inh)
Cc1cc(C)c(C(=O)/C=C/c2ccco2)c(=O)[nH]1	Sm TGR block inconclusive
COc1ccc(S(=O)(=O)N(CC(=O)NCc2ccccc2)c2ccc(C)cc2)cc1OC	FMDV antiviral 18µM (no result: Cycloheximide cs, Shiga toxin inh)
Cn1c(N)c(N=Cc2ccccc2)c(=O)n(C)c1=O	none (no result: Cycloheximide cs, Sm TGR block, Shiga toxin inh)
NNC(=O)c1c(O)c2cccc3c2n(c1=O)CCC3	Sm TGR block 32µM
C#CCN1C(=O)S/C(=C/c2cc(C)n(CC)c2C)C1=O	Cycloheximide cs 74, Shiga toxin inh 103
COC(=O)c1ccc(NC(=O)c2ccccc2)o1	Cycloheximide cs 38.3, Shiga toxin inh 80.6
O=C(Cc1ccccc1)Nc1ccc(C(=O)O)cc1	none
Cc1ccc(Cn2ncc3c(N4CCCC4)ncnc32)cc1	none
CN(c1ccc(C(=O)Nc2ccccn2)cc1)S(=O)(=O)c1ccccc1	Cycloheximide cs 32, Shiga toxin inh 90 (no result: Sm TGR block)
CCSc1nc(NCCN(C)C)c2c3c(sc2n1)COC(C)(CC)C3 (stereo not given)	Cycloheximide cs 30, Sm TGR block inconclusive
Fc1ccc(Cn2cccc2C2=NC(c3ccccc3)CO2)cc1 (stereo not given)	Cycloheximide cs 68.7, Shiga toxin inh 74.9
Cc1c(C(=O)N2CCCCCC2)c(S(=O)(=O)Nc2cccc(C#N)c2)c(C)n1C	none (no result: Cycloheximide cs, Shiga toxin inh)
O=c1cc2[nH]c3ccccc3c(=O)n2nc1-c1ccccc1	Cycloheximide cs 24.9
O=S(=O)(Nc1ccc(Br)cc1)c1cccc2nonc12	none
Cc1cc(C)c(NC(=O)Cn2c(=O)n(Cc3ccco3)c(=O)c3ccc(C(=O)NC4CCCC4)cc32)c(C)c1	none (no result: Cycloheximide cs, Shiga toxin inh)
CCCc1nn(C)c(C(=O)Nc2ccccc2)c1Cl	Cycloheximide cs 92, FMDV antiviral inconclusive, Shiga toxin inh 72
N#Cc1ccc(N2Cc3ccccc3C2=NC(=O)c2cccs2)cc1	Cycloheximide cs 38, Shiga toxin inh active
Fc1ccc(/C=N/N2CCOCC2)c(F)c1	Cycloheximide cs 21
O=C1C(Cl)=C(N2CCCC2)C(=O)N1c1ccc(F)cc1	Sm TGR block 50µM
COc1cc(-c2nc(CN3CCN(C(=O)c4ccco4)CC3)c(C)o2)ccc1F	none
CC(C)CCNC(=O)C(=O)Nc1c2c(nn1-c1ccc(Cl)cc1)CSC2	none (no result: Cycloheximide cs, Shiga toxin inh)
Fc1ccccc1NC(=S)N1CCC(c2ccccc2)C1 (stereo not given)	Cycloheximide cs 61.6, Shiga toxin inh 164.2
Cc1nc2nc(C)n(CCN3CCOCC3)c(=O)c2c(-c2cccc([N+](=O)[O-])c2)c1C(=O)CCCCCCCCCCN1CCC(c2ccccc2)(c2ccccc2)CC1	FMDV antiviral 25µM (no result: Cycloheximide cs, Sm TGR block, Shiga toxin inh)
COc1ccccc1C(=O)Oc1c(Sc2ccccc2)c(C)nn1C(C)(C)C	FMDV antiviral inconclusive (no result: Cycloheximide cs, Shiga toxin inh)
CC1CCCN(Cc2nc(Cc3ccccc3Cl)no2)C1 (stereo not given)	Cycloheximide cs 23, Shiga toxin inh 38
CN1CCN(c2ncc3nc(CCc4ccccc4)c(=O)n(C4CC4)c3n2)CC1	none (no result: Cycloheximide cs, Sm TGR block, Shiga toxin inh)
COc1cc(/C=C(/C)[N+](=O)[O-])ccc1OCc1ccccc1Cl	FMDV antiviral 22µM, Sm TGR block inconclusive
CCN(CC)C(=O)c1sc2nc(-c3cccs3)cc(-c3cccs3)c2c1N	Sm TGR block 89µM
CCc1ccc(CN(C(=O)Nc2cccc(Cl)c2)c2ccccn2)cc1	none (no result: Cycloheximide cs, Shiga toxin inh)
CCOC(=O)C1CCCN(S(=O)(=O)c2cc(-c3onc(C)c3C)ccc2OC)C1 (stereo not given)	none (no result: Cycloheximide cs, Shiga toxin inh)
COc1ccc(CNC(=O)c2ccc(N3CCCC3)c(NC(=O)NCc3ccc(C)cc3)c2)cc1	none (no result: Cycloheximide cs, Shiga toxin inh)
COc1ccccc1-c1ccnc(-n2ncc(C(=O)NCc3cccnc3)c2C)n1	none (no result: Cycloheximide cs, Sm TGR block, Shiga toxin inh)
CC(=O)c1c(C)[nH]c(C(=O)NC2=NCCS2)c1C	Cycloheximide cs 17, Shiga toxin inh 30
O=C(NCc1nnc(SCc2ccc(C(F)(F)F)cc2)n1-c1ccccc1)C12CC3CC(CC(C3)C1)C2	FMDV antiviral inconclusive
CCc1ccc(S(=O)(=O)c2nnn(-c3cccc(C)c3)c2N)cc1	none (no result: Cycloheximide cs, Shiga toxin inh)
Cc1onc(-c2ccccc2)c1C(=O)n1nnc2ccccc21	FMDV antiviral inconclusive, Sm TGR block 18µM
CCOC(=O)c1c(C)[nH]c(C(=O)COC(=O)COc2ccc(OC)cc2)c1C	none
Cc1nn(C(C)C(=O)NC2CCCCC2)c(=O)c2c1sc1ccccc12 (stereo not given)	none (no result: Cycloheximide cs, Shiga toxin inh)
CCN(Cc1ccccc1)C(=O)c1oc2ccc(C)cc2c1C	none
CC(C)(C)c1ccc(OCc2ccc(C(=O)N/N=C/c3ccc([N+](=O)[O-])cc3)o2)cc1	Shiga toxin inh 58.1
COc1ccc(-c2nnc3ccc(SCC(=O)NCc4ccco4)nn23)cc1OC	none
NC(=O)CSc1nnc2sc3ccccc3n12	none
Cc1cccc(C(=O)Nc2cc(OCc3cccc(F)c3)c(Cl)cc2Cl)c1	Cycloheximide cs 15.8
Cn1nnc2cc(C(=O)Nc3ccc4ccccc4c3)ccc21	Cycloheximide cs 36, Shiga toxin inh 108 (no result: Sm TGR block)
